# Assay outcomes: PubChem BioAssay, National Center for Advancing Translational Sciences (NCATS)
# KB-3-1 cytotox: kills parental KB-3-1 adenocarcinoma cells. KB-3-1 viability, CellTiter-Glo ATP luminescence, 72 h. actives 1.4% (n = 400,000). AID 1347075. Potency, µM (doses to about 46.1 µM), hits mostly cytotoxic; further: on the % scale 0 is the no-effect control and ±100 the full control effect; nearly all actives have a fitted effect of over 60% in size
#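 KB-3-1 cells, DMEM (no phenol red) + 10% FBS; compound by pin transfer, 72 h, 37 °C. Readout: CellTiter-Glo luminescence after 10 min. Data normalized, curve-fitted.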
# MCF10A rereplic: induces DNA re-replication in MCF 10a normal breast cells. MCF 10A DNA re-replication, Hoechst nuclear intensity, 48 h. Potency, µM (series often up to 46.1 µM), inactives show at the top dose activity, positive = re-replication, actives largely listed as activators. actives 2.9% (n = 350,000); further: % of control where 0% means no effect; nearly all actives have a fitted effect of over 50% in size
# SW480 rereplic: DNA re-replication induction in SW480 cells | actives 1.8% (n = 340,000) | SW480 DNA re-replication, Hoechst DNA content imaging, 48 h | Potency, µM (series often up to 46.1 µM), inactives show at the top dose re-replication activation, most hits filed as activators; further: % of control where 0% means no effect; nearly all actives have a fitted effect of over 55% in size
#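 Per well, 250 cells were exposed to pinned compound for 48 hr. Nuclear DNA was visualised with Hoechst (40 min, 37 C) and total object intensity recorded by fluorescence scanning.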
# HT1080-NT tox: kills 2HG-producing HT-1080-NT fibrosarcoma cells; HT-1080-NT fibrosarcoma viability, CellTiter-Glo ATP luminescence, 48 h; Potency, µM (titrated, usually from 46.1 µM), for inactives: top-dose activity, negative = less viability, hits mostly cytotoxic; actives 1.6% (n = 360,000);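 further: NT is the 2HG producing partner of a matched IDH1 knockdown line; 0% = DMSO-treated cells and -100% = media-only wells without cells; nearly all actives have a fitted effect of over 55% in size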
#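 Viability by CellTiter-Glo luminescence after 48 h compound exposure at 37C of HT-1080-NT cells (750/well, RPMI, 5% FBS). % activity scaled between DMSO wells and medium-only wells, then curve-fitted and categorized by curve class.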
# KB-V1 cytotox: kills drug-selected multidrug resistant KB-V1 cells. actives 3.4% (n = 400,000). KB-V1 MDR cells viability, CellTiter-Glo, 72 h. Potency, µM (series often up to 46.1 µM), most hits filed as cytotoxic; further: on the % scale 0 is the no-effect control and ±100 the full control effect; nearly all actives have a fitted effect of over 60% in size
#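 Cells of the MDR subline KB-V1 are plated, dosed with compound at multiple concentrations, and incubated 72 h at 37 degrees C; CellTiter-Glo is then added and luminescence read after 10 min.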
# HT1080 IDH1KD tx: kills HT-1080 cells with IDH1 knockdown | HT-1080 IDH1 knockdown viability, ATP luminescence, 48 h | Potency, µM (highest dose often 46.1 µM), inactives show top-dose activity, negative = toxicity, actives largely listed as cytotoxic | actives 2% (n = 360,000);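 further: 0% = DMSO wells and -100% = cell-free medium wells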
#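 CellTiter-Glo luminescence after 48 h compound exposure at 37 degrees C of IDH1-knockdown HT-1080 cells in 5% FBS RPMI. %Activity scaled between DMSO wells and cell-free media wells, with curves fitted and assigned curve classes.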
# The depositor's hits bear a star; i = inactive; ? = inconclusive; nt = not tested or not shown; [ ] = dose if it differs, or a comment. Compounds with a hit are over-represented: about 8% of the library has one in this group of screens. The call rests on the fitted dose curve; in most records, active means well fitted curve in the direction sought with a large enough effect; inconclusive means small, poorly fitted or top-dose-only effect, or another doubt; inactive means no such curve, though single readings can be large; an effect the other way counts as inactive or inconclusive. Potency means the concentration at half of the fitted maximal effect.
SMILES,KB-3-1 cytotox,MCF10A rereplic,SW480 rereplic,HT1080-NT tox,KB-V1 cytotox,HT1080 IDH1KD tx
O=C(CN1CCN(Cc2cccc(C(F)(F)F)c2)CC1)NCC(=O)Nc1ccc(F)c(F)c1F,i,6%,0%,-1%,23µM*,-6%
C=CCCO[C@@H]1O[C@@H](C)[C@H](O)C[C@H]1O,i,-2%,-6%,6%,i,10%
Cc1cc(F)ccc1S(=O)(=O)N1CCCOC1CNC(=O)C(=O)NCCc1c[nH]c2ccccc12 (stereo not given),?,?,18%,-2%,3.3µM*,-4%
O=C1CC(c2ccccc2)Cc2nc3ncnn3cc21 (stereo not given),?,15%,-13%,11µM*,?,?
O=C(CCc1ccccc1)NCCc1csc(-c2cccc(F)c2)n1,i,nt,nt,nt,i,nt
Cc1ccc2c(=O)cc(C(=O)Nc3ccc(S(=O)(=O)N4CCCCC4C)cc3)oc2c1C (stereo not given),i,nt,nt,nt,?,nt
O=[N+]([O-])c1cccc(S(=O)(=O)Nc2nc3ccccc3nc2Nc2cccc(S(=O)(=O)N3CCCCC3)c2)c1,i,8%,9%,?,?,?
CCCCN(CCCC)Cc1cc(=O)oc2ccc3ccccc3c12,i,nt,nt,-1%,i,?
CCCn1c(NCc2ccco2)nc2ccccc21,i,3%,0%,1%,21µM*,-22%
Cc1cc(CC(C)C)n(-c2nc3ccccc3c(=O)n2OCc2ccccc2)n1,?,27%,4%,-13%,9.2µM*,-14%
CCOc1cc(NS(=O)(=O)c2ccc(Cl)cc2)c(OCC)cc1NC(=O)CC(C)C,i,-5%,6%,?,11µM*,?
Cc1ccc(/C=N\Nc2nc3ccc(Cl)cc3[nH]2)o1,i,?,-3%[9.22 µM],-10%,i,-14%
C=CC(=O)N1C/C(=C/c2ccc(F)cc2)C(=O)/C(=C\c2ccc(F)cc2)C1,?,?,1.2µM*,?,i,2.9µM*
Cc1csc2nc(O)c(C(=O)NC3CCCCCC3)c(=O)n12,i,-9%,-604%,-26%,?,-22%
Cc1sc2nc(CN3CCCC3)nc(N3CCN(S(=O)(=O)c4cccs4)CC3)c2c1C,?,9%,7%,?,18µM*,16µM*
O=C(CCCCCNC(=O)c1ccccc1)N/N=C/c1ccccc1O,i,?,5.8µM*,4%,?,-26%
COc1ccc(Nc2nc(N)c([N+](=O)[O-])c(NCCO)n2)cc1,?,12%,-2%,5%,i,-14%
Cc1cc(C)c(OCC(=O)Nc2nc3ccccc3[nH]2)c(C)c1,i,0.82µM*,-29%,1%,i,2%
CCCC(c1nnnn1Cc1ccco1)N1CCN(c2cc(Cl)ccc2C)CC1 (stereo not given),?,25µM*,2%,-9%,?,?
O=c1[nH]c(Nc2ccccc2)cc2ccccc12,i,13µM*,19%,2%,i,9%
CC(C)c1nnc(NC(=O)c2nc(S(=O)(=O)Cc3ccccc3)ncc2Cl)s1,?,?,?,7.3µM*,?,6.5µM*
COc1ccc(NC(=O)Nc2c[nH]c(=O)[nH]c2=O)c(OC)c1,i,nt,nt,nt,i,nt
Cc1ccc2nc(CN3CCN(C(=O)Nc4cccc(C)c4C)CC3)oc2c1,i,nt,nt,nt,i,nt
O=C(CCl)Nc1ccc(-c2ccccc2)cc1,?,16µM*,?,4.6µM*,?,9.2µM*
CS(=O)(=O)N(CC(=O)NCc1ccccc1Cl)C1CCCCC1,i,-10%,21µM*,13%,?,12%
